Reference: PubChem BioAssay AID1159580 (chemical genetic matrix, 2015)
Screen size: about 5,500 compounds; about 2,000 (36%) were called active. Not shown: some 18% with an inconclusive outcome. Rule as the data show it: active = normalized growth mostly below about 0.91 (no sharp cut-off); inconclusive = no clear call, values can overlap the other calls; inactive = mostly above about 0.92. The list shows a part of the results.

Assay: chemical genetic growth profiling, strain panel (AID 1159580);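 also: tested at 20 µM; growth read once vehicle control cultures reached saturation at 30 °C; 1 = growth at the plate median or of vehicle wells; lower values mean less growth of the strain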
Conditions: growth OD

Measured: normalized growth

CCCCCCC(C)OC(=O)COc1ccc(Cl)cc1Cl (configuration not stated)
inactive: S. cerevisiae deletion strains, locus YJR075W, strain HOC1, hits give low values 0.931 | S. cerevisiae deletion strains, locus YKL009W, strain mrt4, hits give low values 0.992 | S. cerevisiae deletion strains, locus YKL068W, hits give low values 0.998 | S. cerevisiae deletion strains, locus YKL085W, strain MDH1 (second series), hits give low values 0.984 | S. cerevisiae deletion strains, locus YKL085W, strain MDH1, hits give low values 0.984 | S. cerevisiae deletion strains, locus YKL160W, strain elf1, hits give low values 0.996 | S. cerevisiae deletion strains, locus YKL190W, strain CNB1, hits give low values 0.997 | S. cerevisiae deletion strains, locus YKR001C, strain vps1, hits give low values 0.998 | S. cerevisiae deletion strains, locus YKR026C, strain gcn3, hits give low values 0.989 | S. cerevisiae deletion strains, locus YKR091W, strain srl3, hits give low values 0.993 | S. cerevisiae deletion strains, locus YLL001W, strain dnm1, hits give low values 0.991 | S. cerevisiae deletion strains, locus YLL026W, hits give low values 0.986 | S. cerevisiae deletion strains, locus YLL041C, strain sdh2, hits give low values 0.994 | S. cerevisiae deletion strains, locus YLR027C, strain aat2, hits give low values 0.995 | S. cerevisiae deletion strains, locus YLR039C, strain RIC1, hits give low values 0.893 | S. cerevisiae deletion strains, locus YLR058C, strain SHM2, hits give low values 0.996 | S. cerevisiae deletion strains, locus YLR102C, strain apc9, hits give low values 1 | S. cerevisiae deletion strains, locus YLR113W, strain HOG1, hits give low values 0.961 | S. cerevisiae deletion strains, locus YLR221C, strain rsa3, hits give low values 0.989 | S. cerevisiae deletion strains, locus YLR258W, strain gsy2, hits give low values 0.981 | S. cerevisiae deletion strains, locus YLR262C, strain YPT6 (second series), hits give low values 0.971 | S. cerevisiae deletion strains, locus YLR262C, strain YPT6, hits give low values 0.983 | S. cerevisiae deletion strains, locus YLR268W, strain sec22, hits give low values 0.997 | S. cerevisiae deletion strains, locus YLR320W, strain mms22, hits give low values 0.982 | S. cerevisiae deletion strains, locus YLR330W, strain CHS5, hits give low values 0.992 | S. cerevisiae deletion strains, locus YLR342W, strain FKS1 (second series), hits give low values 1.01 | S. cerevisiae deletion strains, locus YLR342W, strain FKS1, hits give low values 0.987 | S. cerevisiae deletion strains, locus YLR357W, strain rsc2, hits give low values 1.01 | S. cerevisiae deletion strains, locus YLR370C, strain arc18, hits give low values 0.994 | S. cerevisiae deletion strains, locus YLR371W, strain rom2, hits give low values 0.997 | S. cerevisiae deletion strains, locus YLR384C, strain iki3, hits give low values 0.993 | S. cerevisiae deletion strains, locus YLR418C, strain cdc73, hits give low values 0.965 | S. cerevisiae deletion strains, locus YML016C, strain PPZ1, hits give low values 0.997 | S. cerevisiae deletion strains, locus YML032C, strain rad52, hits give low values 1.01 | S. cerevisiae deletion strains, locus YML120C, strain ndi1, hits give low values 0.983 | S. cerevisiae deletion strains, locus YML124C, strain tub3, hits give low values 0.998 | S. cerevisiae deletion strains, locus YMR058W, strain fet3, hits give low values 0.994 | S. cerevisiae deletion strains, locus YMR078C, strain ctf18, hits give low values 1.01 | S. cerevisiae deletion strains, locus YMR125W, strain sto1, hits give low values 0.983 | S. cerevisiae deletion strains, locus YMR129W, hits give low values 0.994 | S. cerevisiae deletion strains, locus YMR205C, strain PFK2, hits give low values 0.968 | S. cerevisiae deletion strains, locus YMR223W, strain ubp8, hits give low values 0.989 | S. cerevisiae deletion strains, locus YMR231W, strain pep5, hits give low values 0.993 | S. cerevisiae deletion strains, locus YMR263W, strain SAP30, hits give low values 0.984 | S. cerevisiae deletion strains, locus YMR307W, strain GAS1, hits give low values 0.869 | S. cerevisiae deletion strains, locus YNL067W, strain RPL9B, hits give low values 0.985 | S. cerevisiae deletion strains, locus YNL071W, strain lat1, hits give low values 0.982 | S. cerevisiae deletion strains, locus YNL128W, strain TEP1, hits give low values 0.987 | S. cerevisiae deletion strains, locus YNL153C, strain GIM3, hits give low values 0.996 | S. cerevisiae deletion strains, locus YNL183C, strain NPR1, hits give low values 0.96 | S. cerevisiae deletion strains, locus YNL209W, strain ssb2, hits give low values 0.995 | S. cerevisiae deletion strains, locus YNL233W, strain BNI4, hits give low values 0.989 | S. cerevisiae deletion strains, locus YNL248C, strain rpa49, hits give low values 0.984 | S. cerevisiae deletion strains, locus YNL250W, strain rad50, hits give low values 1 | S. cerevisiae deletion strains, locus YNL271C, strain bni1, hits give low values 1 | S. cerevisiae deletion strains, locus YNL298W, strain CLA4, hits give low values 1 | S. cerevisiae deletion strains, locus YNL307C, strain MCK1, hits give low values 0.993 | S. cerevisiae deletion strains, locus YNL322C, strain KRE1 (second series), hits give low values 0.992 | S. cerevisiae deletion strains, locus YNL322C, strain KRE1, hits give low values 0.992 | S. cerevisiae deletion strains, locus YNR049C, strain mso1, hits give low values 0.984 | S. cerevisiae deletion strains, locus YNR052C, strain pop2, hits give low values 1.01 | S. cerevisiae deletion strains, locus YOL006C, strain TOP1, hits give low values 0.905 | S. cerevisiae deletion strains, locus YOL012C, strain htz1 0.707 | S. cerevisiae deletion strains, locus YOL147C, strain pex11, hits give low values 1 | S. cerevisiae deletion strains, locus YOR001W, strain rrp6, hits give low values 0.995 | S. cerevisiae deletion strains, locus YOR061W, strain CKA2, hits give low values 0.981 | S. cerevisiae deletion strains, locus YOR069W, strain VPS5, hits give low values 0.979 | S. cerevisiae deletion strains, locus YOR070C, strain gyp1, hits give low values 0.985 | S. cerevisiae deletion strains, locus YOR080W, strain dia2, hits give low values 0.995 | S. cerevisiae deletion strains, locus YOR083W, strain WHI5, hits give low values 0.999 | S. cerevisiae deletion strains, locus YOR106W, strain vam3, hits give low values 0.958 | S. cerevisiae deletion strains, locus YOR136W, strain idh2, hits give low values 1.01 | S. cerevisiae deletion strains, locus YOR144C, strain elg1, hits give low values 1.01 | S. cerevisiae deletion strains, locus YOR184W, strain ser1, hits give low values 0.991 | S. cerevisiae deletion strains, locus YOR231W, strain MKK1, hits give low values 1.04 | S. cerevisiae deletion strains, locus YOR265W, strain rbl2, hits give low values 0.991 | S. cerevisiae deletion strains, locus YOR270C, strain vph1, hits give low values 0.953 | S. cerevisiae deletion strains, locus YOR290C, strain snf2, hits give low values 0.995 | S. cerevisiae deletion strains, locus YOR316C, strain cot1, hits give low values 1 | S. cerevisiae deletion strains, locus YPL051W, strain arl3, hits give low values 0.989 | S. cerevisiae deletion strains, locus YPL055C, strain LGE1, hits give low values 0.94 | S. cerevisiae deletion strains, locus YPL078C, strain atp4, hits give low values 0.988 | S. cerevisiae deletion strains, locus YPL106C, strain sse1, hits give low values 1.01 | S. cerevisiae deletion strains, locus YPL240C, strain hsp82, hits give low values 1 | S. cerevisiae deletion strains, locus YPL241C, strain CIN2, hits give low values 0.995 | S. cerevisiae deletion strains, locus YPL256C, strain CLN2, hits give low values 1.01 | S. cerevisiae deletion strains, locus YPR119W, strain clb2, hits give low values 1 | S. cerevisiae deletion strains, locus YPR141C, strain kar3, hits give low values 0.995 | S. cerevisiae deletion strains, locus YPR163C, strain tif3, hits give low values 1.01 | S. cerevisiae deletion strains, locus YPR167C, strain met16, hits give low values 1 | S. cerevisiae deletion strains, strain wtn01, hits give low values 1 | S. cerevisiae strains, strain wild type, hits give low values 0.981
